Data taken from PubChem BioAssay AID1626 (SRMLSC, 2009).
Where “and” joins values, the source holds several entries; their conditions need not be identical. Equal values may be shown once. Among all 220,000 compounds or so, about 2,000 (0.91%) were called active. About 2% were inconclusive and are not listed. The list is a sample of the results. Measured potencies and affinities stand elsewhere. Values without a mark were called inactive. Rule as the data show it: inconclusive = inhibition above about 80% without an active follow-up result; inactive = below that; test concentration not stated here.

assay: M. tuberculosis H37Rv growth inhibitors, H37Rv strain (AID 1626); details: stronger effect = higher value, concentration not given here;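 also: bacteria incubated seven days before Alamar blue readout; 0% = bacteria only wells and 100% = bacteria with antibiotic wells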

Point of comparison: `O=c1[nH]c(NCCO)nc2c1C1(CCCCC1)Cc1ccccc1-2`, inhibition -9.4%. Against it:
- Cc1ccc(C(=O)NCc2ccccc2)cc1Br — higher, -8.73%
- COc1ccccc1NC(=O)CSCc1nc2ccccc2[nH]1 — higher, -0.98%
- COC(=O)Nc1ccc(Oc2ccccc2)cc1 — higher, -4.37%
- CCOC(=O)N1CCN(CCC(=O)Nc2ccc(Br)cc2)CC1 — lower, -16.8%
- O=C(CSCc1nc2ccccc2[nH]1)Nc1ccccc1 — higher, 0.99%
- Cc1ccc(NC(=O)CNCc2ccccc2)c(Br)c1 — higher, -0.29%
- O=C(CNCc1ccccc1)Nc1ccc(F)cc1 — higher, -5.31%
- CCc1cccc(NC(=S)N(CCCN2CCOCC2)C(C)c2cc3cccc(OC)c3o2)c1 (stereo not drawn) — lower, -11.9%
- COc1ccc(CNC(=O)CCSCc2cccc(Cl)c2)c(OC)c1 — higher, -4.73%
- O=C(Nc1nc(-c2ccc(S(=O)(=O)N3CCCC3)cc2)cs1)c1ccco1 — higher, 7.57%
- COCCOCCn1c(/C=C/c2ccccc2)nc2ccccc21 — higher, 11%
- O=S(=O)(NCc1ccccc1)c1ccccc1Br — higher, 4.19%
- CCN(CC)S(=O)(=O)c1ccc2c(c1)nc(CCC(=O)Nc1ccccc1Cc1ccccc1)n2CC — higher, -0.79%
- COc1ccc(/C=C2\SC(=S)NC2=O)cc1OS(=O)(=O)c1ccc(NC(C)=O)cc1 — higher, -3.97%
- Cc1ccccc1N(CC(=O)Nc1ccccc1C(=O)O)S(C)(=O)=O — higher, -1.04%
- CCN(CC)c1nc(-c2nn[nH]n2)nc(N(CC)CC)n1 — higher, -3.01%
- O=C(O)/C=C\C(=O)Nc1ccc(Oc2ccccc2)cc1 — higher, -4.64%
- CCOC(=O)C(=O)Nc1ccc(Oc2ccccc2)cc1 — lower, -13.3%
- CC(C)(C)NC(=O)C1CC(=O)OC12CCOC(C)(C)C2 (stereo not drawn) — higher, 0.06%
- COC(=O)CN(c1ccccc1)S(=O)(=O)c1ccc(F)cc1 — higher, -4.89%
- O=[N+]([O-])C(=c1ccc2c(c1)N1C3=C(CCCC3)CC3CCCCC31N=2)[N+](=O)[O-] (stereo not drawn) — higher, -8.62%
- CC(=O)c1ccc(NC(=O)CSC(C)C)cc1 — higher, 0.93%
- CC(=O)c1ccc(NC(=O)CSCCO)cc1 — higher, -4.48%
- O=C(CSCC(=O)NC1CC1)Nc1ccccc1 — higher, -9.05%
- O=C(CSCC(=O)NC1CCCC1)Nc1ccccc1 — higher, 6.01%
- CC(=O)Nc1ccc(S(=O)(=O)N2CCN(C(C)CCc3ccccc3)CC2)cc1 (stereo not drawn) — lower, -9.9%
- CCc1ccc(OCCCC(=O)O)c(Br)c1 — higher, -8.18%
- COC(=O)c1ccc(COc2ccc3c4c(c(=O)oc3c2)CCC4)o1 — higher, -7.47%
- Cc1cc(C)n2nc(SCC(=O)N/N=C/c3cccc(Br)c3)nc2n1 — higher, -4.74%
- O=C(NC1(C(F)(F)F)C(=O)Nc2c1c(=O)[nH]c(=O)n2Cc1ccco1)C1CC1 (stereo not drawn) — higher, 1%
- C=CCNC(=O)CSc1nnc(-c2ccccc2Cl)n1-c1c(C)n(C)n(-c2ccccc2)c1=O — higher, -3.15%
- COc1ccc(CCNC(=O)CSc2cn(Cc3cccc(C)c3)c3ccccc23)cc1OC — higher, 4.76%
- O=c1[nH]c(NCCO)nc2c1C1(CCCC1)Cc1ccccc1-2 — higher, -4.7%
- O=c1[nH]c(CN(CCO)CCO)nc2c1C1(CCCCC1)Cc1ccccc1-2 — higher, 8.33%
- CCc1nc2c(c(=O)[nH]1)C1(CCCC1)Cc1ccccc1-2 — higher, 12.8%
- COc1cccc2c3c(c(C)nc12)CC(C)O3 (stereo not drawn) — higher, -3.67%
- Cc1cc2c(C)nc3ccccc3c2o1 — higher, -3.45%
- Cc1cc(C(=O)NNC(=O)CCCCC(=O)NNC(=O)c2cc(C)[nH]n2)n[nH]1 — higher, 1.69%
- O=C(CCCSc1nc(-c2ccco2)cc(C(F)(F)F)n1)Nc1ccc2c(c1)OCO2 — higher, 6.6%
- Cc1noc2ncnc(Sc3ccccc3Cl)c12 — higher, 8.85%
- Cc1ccccc1Sc1ncnc2onc(C)c12 — higher, -3.01%
- CCn1c(SCc2ccc(C(=O)Nc3nccs3)cc2)nnc1-c1ccc(N)cc1 — higher, 2.31%
- CCn1c(SCc2ccc(C(=O)Nc3nccs3)cc2)nnc1-c1ccc(NC(C)=O)cc1 — higher, 0.27%
- COC(=O)CNC(=O)c1cn(CC(C)C)c(=O)c2cc(OC)c(OC)cc12 — higher, -2.81%
- CC1CC(=O)c2cnc(N3CCOCC3)nc2C1 (stereo not drawn) — higher, 5.78%
- O=C(CSc1nnnn1C1CCCC1)NCc1ccccc1 — higher, -3.18%
- CCCn1c(=N)n(CC(O)COc2cccc(C)c2)c2ccccc21 (stereo not drawn) — higher, 4.16%
- COc1ccc(OCC(O)Cn2c(=N)n(CCN3CCOCC3)c3ccccc32)cc1 (stereo not drawn) — higher, 3.12%
- CCCCn1c(=N)n(CC(O)COc2cccc(C)c2)c2ccccc21 (stereo not drawn) — higher, 0.69%
- N=c1n(CCN2CCCCC2)c2ccccc2n1CC(O)COc1ccccc1 (stereo not drawn) — higher, -5.72%
- CC(C)N1CCN(Cc2nc3c(s2)CCCC3)CC1CCO (stereo not drawn) — higher, -2.24%
- COc1cc([C@@H]2c3cc4c(cc3[C@@H](NC3CCN(Cc5ccccc5)CC3)[C@H]3COC(=O)[C@H]23)OCO4)cc(OC)c1O — higher, 51.2%
- CC1=C(C(=O)OCc2ccc(C)cc2)C(c2ccc(O)c([N+](=O)[O-])c2)NC(=O)N1 (stereo not drawn) — higher, -1.03%
- COc1ccc(S(=O)(=O)N(CC(=O)NCC2CCCO2)c2ccccc2)cc1OC (stereo not drawn) — higher, -6.11%
- Cc1cc(-c2ccc(Cl)cc2Cl)c(C#N)c(=O)[nH]1 — higher, -3.23%
- Cc1ncn2cc(-c3ccc(Cl)cc3Cl)[nH]c(=O)c12 — higher, 11.2%
- O=c1[nH]c(=O)n(-c2ccccc2)c2c1C(C(F)(F)F)(C(F)(F)F)N=C(CCC1CCCCC1)N2 — higher, -0.92%
- Cc1nc(N2CCN(c3ccccn3)CC2)c2c(C)c(C(=O)Nc3ccc(F)cc3F)sc2n1 — higher, 79.3%
- Cc1nc(N2CCOCC2)c2c(C)c(C(=O)Nc3ccccc3Cl)sc2n1 — higher, 0.57%
- Cc1nc(N2CCCCC2)c2c(C)c(C(=O)Nc3ccccc3C(F)(F)F)sc2n1 — higher, 1.26%
- Cc1nc(N2CCOCC2)c2c(C)c(C(=O)Nc3ccc(F)cc3F)sc2n1 — higher, -1.7%

For `CCOC(=O)N1CCN(CCC(=O)Nc2cccc(Br)c2)CC1`, the inhibition was -0.92% and -12.2%.
